Most compounds without a hit are left out; they make up all but 7% or so of the library.
GRIN3A LBD mod = binders of NR3A ligand-binding domain, primary screen, biophysical, differential scanning fluorimetry, uHTS. Glutamate receptor ionotropic, NMDA 3A (GRIN3A) ligand-binding domain. NR3A LBD differential scanning fluorimetry, Tm shift; 0% = protein alone, 100% = glycine-bound protein. Tm shift relative to glycine control, % at 25 µM. 340,000 tested, 2.5% active;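 active = melting temperature shift of at least 10% of the positive control shift, at one fixed dose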
AHR act = AHR activators, primary screen, cell-based, luminescence, luciferase reporter, human | Aryl hydrocarbon receptor (Homo sapiens), P35869 | AHR-responsive luciferase reporter cells | 320,000 tested, 2.5% active | activation, % at 5 µM; in the data active = activation above about 47%
ADAM10 inh = human ADAM10 inhibitors, primary screen, biochemical, QFRET, HTS; recombinant ADAM10, EDANS/DABCYL FRET peptide cleavage, 3 h; inhibition, % at 7 µM; 370,000 tested, 0.62% active;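 active = inhibition above a per-campaign cutoff equal to the mean of compounds falling between control-based bounds plus 3 SD, cut at about 20% in these data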
Target sequence (O14672 214-748 limits assumed): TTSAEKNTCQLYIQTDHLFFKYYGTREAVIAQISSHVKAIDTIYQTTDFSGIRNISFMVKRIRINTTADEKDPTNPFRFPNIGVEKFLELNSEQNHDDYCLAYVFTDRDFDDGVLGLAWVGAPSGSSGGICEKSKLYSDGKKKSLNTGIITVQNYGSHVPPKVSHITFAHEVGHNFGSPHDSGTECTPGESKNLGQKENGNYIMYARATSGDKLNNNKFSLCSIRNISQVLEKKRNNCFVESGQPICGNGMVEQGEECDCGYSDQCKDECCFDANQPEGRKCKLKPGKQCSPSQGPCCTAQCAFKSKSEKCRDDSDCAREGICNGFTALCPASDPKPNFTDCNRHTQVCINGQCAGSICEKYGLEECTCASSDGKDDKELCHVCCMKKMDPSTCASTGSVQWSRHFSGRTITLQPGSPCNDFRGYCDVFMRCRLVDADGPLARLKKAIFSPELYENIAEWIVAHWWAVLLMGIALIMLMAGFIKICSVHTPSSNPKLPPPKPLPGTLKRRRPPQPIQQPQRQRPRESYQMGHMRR
ADAM17 inh = ADAM17 inhibitors, primary screen, biochemical, QFRET. inhibition, % at 6.95 µM. Disintegrin and metalloproteinase domain-containing protein 17 (Homo sapiens), P78536. AID 720648, 2013. 370,000 tested, 0.83% active. recombinant ADAM17, EDANS/DABCYL FRET peptide cleavage;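 active = inhibition above the mean of compounds lying between control limits plus 3 SD, set per campaign, cut at about 8.5% in these data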
rCAG binder = binders of r(CAG) RNA repeats, primary screen, biochemical, fluorescence; r(CAG) RNA repeat, TO-PRO-1 dye displacement fluorescence; inhibition, % at 3 µM; 370,000 tested, 1.3% active;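 active = inhibition above the plate cutoff, the mean of all test compounds on that plate plus 3 SD, cut at about 35% in these data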;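 also: higher means more dye released from RNA so lower well fluorescence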
proKLK7 act = proKLK7 zymogen activators, primary screen, biochemical, fluorescence intensity; Kallikrein-7 (Homo sapiens), P49862; purified proKLK7, EDANS-DABCYL substrate fluorescence; 100% is mature enzyme control, 0% vehicle; activation, % at 7 µM; 370,000 tested, 0.9% active; AID 652039, 2013;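 active = activation above the mean of all tested compounds plus 3 SD, computed per campaign excluding outliers beyond control limits, cut at about 13% in these data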
Of the large screens only hits and unclear results are named; the others gave an inactive call.

COc1ccc(C(=O)N/C(=C\c2cn(C)c3ccccc23)C(=O)NCCCn2ccnc2)cc1	none
OC1OC2COC(c3ccccc3)OC2C(O)C1O (stereo not drawn)	none (no result: GRIN3A LBD mod, AHR act)
O=C(NCc1ccccn1)c1cc(-c2ccccc2)nc2ccccc12	none
CC(=O)N1CCn2c3ccc(C)cc3c3cccc1c32	AHR act 71.4
O=C(OC12CCCN(C1)/C(=C/c1ccc(Cl)cc1)C2)C1CCCC1 (stereo not drawn)	none (no result: GRIN3A LBD mod, AHR act)
CC(C)(C)c1cc(NCCCn2ccnc2)n2ncc(-c3ccccc3)c2n1	none
Cc1ccc(C(=O)N/N=C\C=C\c2ccccc2[N+](=O)[O-])cn1	AHR act 59
CN(/N=C/c1ccc(Br)o1)C1=NS(=O)(=O)c2ccccc21	GRIN3A LBD mod 16.2
O=C(Nc1cccc([N+](=O)[O-])c1)c1[nH]ncc1Cl	AHR act 75
COc1ccc(S(=O)(=O)Nc2ccccc2C(=O)NCc2ccco2)cc1	none
CC(C)n1cnc2c(Nc3cccc(Cl)c3)nc(NCCCO)nc21	AHR act 68.9
COc1ccccc1NC(=O)Nc1nc(C(N)Cc2ccc(Cl)cc2)cs1 (stereo not drawn)	none (no result: GRIN3A LBD mod, AHR act)
COC(=O)N/N=C/c1cn(CCOc2ccc(OC)cc2)c2ccccc12	none
Cc1cc(=O)oc2c(C(=O)/C=C\c3cccs3)c(O)ccc12	AHR act 72.8
C=CCN1CC(COCCCC)Oc2ccc(Cl)cc2S1(=O)=O (stereo not drawn)	none (no result: GRIN3A LBD mod, AHR act)
Cc1ccc(Nc2nc3ccccc3nc2Nc2c(C)n(C)n(-c3ccccc3)c2=O)cc1	none
N#CCC[C@H]1CC[C@]2(CCCN(Cc3ccc(Br)cc3)C2)O1	none (no result: GRIN3A LBD mod, AHR act)
O=C(COc1ccc(NC(=O)c2cccs2)cc1)c1ccc(F)cc1	GRIN3A LBD mod 27.0
O=C(CSc1nnc(SCc2ccccc2Cl)s1)N/N=C/c1c[nH]c2ccccc12	GRIN3A LBD mod 26
O=c1nc(Nc2ccccc2)oc2ccccc12	none
CCOC(=O)c1c(NC(=S)Nc2ccccc2)sc2c1CCN(CC)C2	proKLK7 act 75
CCCCCCCC(=O)N[C@H]1CC[C@@]23CCCN2C(=O)CCC[C@H]3[C@H]1C	none (no result: GRIN3A LBD mod, AHR act, rCAG binder, proKLK7 act)
S=C1NC(c2ccccc2)=CC(c2ccccc2)N1 (stereo not drawn)	none
Oc1ccccc1C=NN=Cc1c(O)ccc2ccccc12	none (no result: AHR act)
COc1cccc2[nH]c3c(N4CCN(Cc5ccc6c(c5)OCO6)CC4)ncnc3c12	AHR act 73 (no result: GRIN3A LBD mod)
O=C(NCCc1ccccc1Cl)[C@@H]1CCCN1C(=O)[C@H](Cc1cccnc1)NC(=O)N1CCOCC1	none (no result: GRIN3A LBD mod, AHR act)
COc1ccc2ccccc2c1C1CC(=O)N2CN(C3CCCCC3)CSC2=C1C#N (stereo not drawn)	rCAG binder 39
Cc1cccc(N2C(=O)C(O)=C(C(=O)c3cccs3)C2c2ccccc2)n1 (stereo not drawn)	none
Cc1cc(C(=O)N/N=C/c2ccc(-c3cccc(Br)c3)o2)n[nH]1	GRIN3A LBD mod 14.9
Cc1cc(NC(=O)c2ccc(NC(=O)c3cccs3)cc2)no1	GRIN3A LBD mod 14
O=C(Nc1ccc(-c2nc3ccccc3s2)cc1)C1=COCCO1	GRIN3A LBD mod 30, AHR act 50
COCCn1c(SCC(=O)Nc2ccc(F)cc2)nc2c([nH]c3ccccc32)c1=O	none
O=C(Nc1cccc(Cl)c1)Nc1ccc(Br)cc1F	GRIN3A LBD mod 21
O=C(O)C1C2C=CC3(CN(c4cccc(C(F)(F)F)c4)C(=O)C13)O2 (stereo not drawn)	GRIN3A LBD mod 11
O=C(C1CCC(=O)N(C2CC2)C1)N1CCC(Oc2cccc(F)c2)CC1 (stereo not drawn)	none
CSc1ccc(C#N)cc1NC(=O)c1ccc(Cl)cc1Cl	AHR act 59.2
CC(=O)c1ccc(N=Nc2c(C)[nH]n(-c3ccccc3)c2=O)cc1	AHR act 53.6
COc1cccc(OC)c1C(=O)Nc1nnc(-c2ccc(F)cc2)s1	AHR act 74
COC(=O)[C@]12C[C@H](CC(=O)N3CCCC3)C(=O)N(CCC3=CCCCC3)C1=C[C@H](C(C)C)O[C@@H]2C1CC1	none (no result: GRIN3A LBD mod, AHR act)
CN(Cc1ccccc1)C(=O)OCc1cn(Cc2cccc(F)c2)nn1	none (no result: GRIN3A LBD mod, AHR act)
COC(=O)CCCCC(=O)C1C(=O)CC(C)(C)C(C(=O)OC)C1=O (stereo not drawn)	GRIN3A LBD mod 12.2
OC12CC3C[C@H](C1)C(N1CCOCC1)[C@@H](C3)C2 (stereo partly drawn)	none
COc1ccc(NC(=O)CSc2nnc(-c3cccs3)o2)cc1Cl	none (no result: GRIN3A LBD mod, AHR act)
Cc1[nH]n(-c2ccc(Cl)cc2)c(=O)c1C=Nc1ccc(S(=O)(=O)N2CCOCC2)cc1	GRIN3A LBD mod 32
COc1ccc(Br)cc1/C=C/C(=O)NC(=S)Nc1ccc(CN2CCOCC2)cc1	none
Cc1ccc(N2C(=O)c3ccccc3NC2c2ccccc2O)cc1 (stereo not drawn)	none
Cn1nc([N+](=O)[O-])nc1Oc1ccc(C(C)(C)C)cc1	none
Cc1oc(-c2ccccc2)nc1C(=O)Nc1nccs1	AHR act 74
CCOC(=O)c1[nH]c2ccccc2c1NC(=S)Nc1cccc(C)c1C	AHR act 56
COc1cccc(N(C)C(=O)[C@@H](C)[C@@H](O)c2ccc(Cl)cc2)c1	none (no result: GRIN3A LBD mod, AHR act)
Cc1cc(C)nc(NC2=NCC(=O)N2c2ccccc2)n1	none
COc1ccc(N2CCCN(CC(=O)Nc3ccccc3C)CC2)cc1	none (no result: GRIN3A LBD mod, AHR act)
CN(Cc1ccccc1)C(=O)OCc1cn(Cc2ccccc2)nn1	none (no result: GRIN3A LBD mod, AHR act)
CN(CC(=O)Nc1ccc(F)cc1)C(=O)c1cn(-c2ccccc2)nc1-c1cccs1	GRIN3A LBD mod 23.6
COC[C@H]1CCCN1c1cccc2c1S(=O)(=O)N(C1CC1)CC[C@@H](C)O2	none (no result: GRIN3A LBD mod, AHR act)
CCOc1ccccc1NC(=O)c1cc(-c2ccccn2)nc2ccccc12	AHR act 71
CCC(C)N(Cc1ccc(OC)cc1OC)S(=O)(=O)c1cc(Br)ccc1Br (stereo not drawn)	none (no result: GRIN3A LBD mod, AHR act)
CCOc1cc(/C=N/NS(=O)(=O)c2ccccc2)ccc1OS(=O)(=O)c1ccc(C)cc1	GRIN3A LBD mod 20.0
Cc1ccc(C)n1-c1ccccc1N	none (no result: GRIN3A LBD mod, ADAM10 inh, ADAM17 inh, rCAG binder, proKLK7 act)
Cc1ccc(N2C(=O)C(Cl)=C(NCCO)C2=O)c(C)c1	GRIN3A LBD mod 361.4
O=C(Nc1ccc(F)cc1)c1cc(-c2ccncc2)nc2c(Cl)cccc12	AHR act 69
O=C(NCCc1c[nH]c2ccccc12)c1cc(Cl)c2c(c1)OCO2	GRIN3A LBD mod 30, AHR act 48
